Measurements taken from article PMC12136788.
Over roughly 24,000 sequences, “enrichment r” has its median near 0.99; the highest 2% begin near 3.7. The list is a sample of the results.

B1: chr1:220276048:220276049:+_ENSG00000067704_ENST00000302637|hu_hu|hu_hu_hu_mus_True|18_88 (ssRNA)
RNA: GGGAGUUCUACAGUCCGACGAUCGCAAAUUGCCUGGUUGGCGGGAAUCGUCCAAGGCUGGGUGGUCCAAACUAAAACGCUAACAGGGGAUGAGGCAUCUGUAAGAGACUCCAACUUUGGAGAAGGCCUCAGGAGGGGGAAUCUCAACAGAGGAUUGAGCAUCA
B2: chr11:111909998:111909999:+_ENSG00000150768_ENST00000533297|hu_hu|FALSE|FALSE (ssRNA)
RNA: GGGAGUUCUACAGUCCGACGAUCACCCUUCCCUUUGGUCCAGCAGGAGUAGCUGGGCAGGGUGCUGAAGGUGUAGGAGCUAAAGGCUGGGGAGUUGGAGGAACAGCGGCCACCGGGGGUGGGGUAGGUGGUGGCACUUGUGGUCAACAGAGGAUUGAGCAUCA
B3: 91020203_91021877_1494_CDS_ENSMUSG00000030091_ENSMUST00000032179|mouse|control|control (ssRNA)
RNA: GGGAGUUCUACAGUCCGACGAUCCAUGACCCCCUUGACGGUGACUGUGGCAACCAUGGAGCUUGACGAAGACCAGCUGAAGUUCCCACUGCCCCCAUGGGCCUUUAUGGUAUACUGAUAGGCGCCUGUCUUUGGUUGCCAUGGCAACAGAGGAUUGAGCAUCA
B4: chr7:7679991:7679992:-_ENSG00000106399_ENST00000396682|hu_hu|hu_hu_hu_mus_False|88_98 (ssRNA)
RNA: GGGAGUUCUACAGUCCGACGAUCUGGGAUGAAUCUUUUCCAGCCUCCCUACGAAGCACACGGGCCGGUCGAUAUACUGUGGUAACAUGCUGGCGUUGACGCGCGCUUUGGGGAGCUGCAUUAUGUCCUCCAUGAUUCUGCCGCCAACAGAGGAUUGAGCAUCA
B5: chr8:104075188:104075189:+_ENSG00000155097_ENST00000518738|hu_hu|motif|central (ssRNA)
RNA: GGGAGUUCUACAGUCCGACGAUCCUUCCUAAACAAGGUGACAUUACACAGGUAACUGUCUUGGUCCUCUGAAAGAACAUUGCGGGACCUUGGAACUACCAUUUCGGCUAGUGUUUCAUACUGCUUAAUCCAGUCGUUGUGGUUCAACAGAGGAUUGAGCAUCA
B6: chr8:122087627:122087628:-_ENSMUSG00000034189_ENSMUST00000036049|mus_hu|FALSE|FALSE (ssRNA)
RNA: GGGAGUUCUACAGUCCGACGAUCUAGUUACAAAAUAAUACUUUUCAGUAGUCUUUCUUGAUGCACAUUUAAAAACCAGCACAACUCCUCUAGUGAAAUGGUCAAUUUCCCUUAAAAAACAACAUCUGAAAUUAUAAGACCUGACAACAGAGGAUUGAGCAUCA

Each binder was assayed against T1, UNK ZnF1-3 (human, UniProt Q9C0B0 31-174) (assay: nsRBNS (natural sequence RNA bind-n-seq); RBNS binding buffer (assumed for nsRBNS): 25 mM Tris pH 7.5, 150 mM KCl, 3 mM MgCl2, 0.01% Triton X-100, 500 ug/ml BSA, 20 U/ml SUPERase-In, 4 C; UNK is unkempt and MSI1 is Musashi-1; names of the RNAs are library labels; protein concentration not given here; high values mean tight binding).
T1 sequence: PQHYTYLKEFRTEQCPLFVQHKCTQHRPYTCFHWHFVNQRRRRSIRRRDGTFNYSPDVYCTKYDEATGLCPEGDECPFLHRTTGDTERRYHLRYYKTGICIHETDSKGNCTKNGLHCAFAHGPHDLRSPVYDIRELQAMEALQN

Binder	binding signal [enrichment R]
B1	2.21
B2	1.76
B3	0.642
B4	0.573
B5	0.508
B6	1.2
